Measured values published in PubChem BioAssay AID1565 (Sanford-Burnham Center for Chemical Genomics, 2009).
About 3,200 (1.1%) of roughly 290,000 compounds were called active. This excerpt belongs to a sample that is enriched for actives. Values without a mark were called inactive. Cut-off read from the data, not from the text of the source: active = inhibition above about 60%; inactive = the rest.

Biological target: Phosphoethanolamine/phosphocholine phosphatase (Homo sapiens) (UniProt Q8TCT1)
Assay: PubChem AID 1565
Conditions: recombinant PHOSPHO1, absorbance phosphatase assay; at 13.3 µM; active compounds read high

Chain of Phosphoethanolamine/phosphocholine phosphatase (Homo sapiens) (Q8TCT1 whole entry, looked up): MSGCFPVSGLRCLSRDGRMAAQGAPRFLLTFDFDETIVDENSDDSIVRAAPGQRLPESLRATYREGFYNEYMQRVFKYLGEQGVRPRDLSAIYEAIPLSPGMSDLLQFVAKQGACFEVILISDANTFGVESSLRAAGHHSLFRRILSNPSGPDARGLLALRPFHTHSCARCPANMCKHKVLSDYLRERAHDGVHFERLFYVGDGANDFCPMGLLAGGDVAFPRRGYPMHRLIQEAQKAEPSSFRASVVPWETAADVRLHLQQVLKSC

| Structure (SMILES) | inhibition |
| --- | --- |
| CC1=CC(=Cc2sc3ccccc3[n+]2C)C=C(C)O1 | 5.9% |
| COCc1cc(OC(=O)N(C)C)nc(-c2ccc(C)c(Cl)c2)n1 | 20.3% |
| O=c1c2ccccc2nc(/C=C/c2ccc(F)cc2)n1-c1ccccc1O | 38.1% |
| COc1cccc(CN2CCCC(C(=O)c3ccccc3SC)C2)c1O (stereo not given) | 12.9% |
| COc1cccc(N2C(=O)NC(=O)/C(=C\c3ccc([N+](=O)[O-])s3)C2=O)c1 | -60.1% |
| COc1ccccc1N=C1SCCCN1C | 85.5% (active) |
| Cc1ccc(-n2c(-c3ccc([N+](=O)[O-])cc3)nc3ccccc3c2=O)cc1 | -3.5% |
| O=C(O)c1ccccc1NC(=O)C1C2CCC(O2)C1C(=O)O (stereo not given) | 28.7% |
| O=[N+]([O-])c1ccc(C2C3C(c4ccccc4)=NC4(CCCCC4)N32)cc1 (stereo not given) | 64.6% (active) |
| O=c1c2ccccc2nc(-c2ccco2)n1-c1ccc(Br)cn1 | -3.3% |
| Cc1nc2ccccn2c1P(=S)(N1CCCCC1)N1CCCCC1 | 15.2% |
| COc1ccccc1N=Nc1c(O)[nH]c(=S)[nH]c1=O | 11.7% |
| CCOC(=O)c1c(-c2ccccc2)oc2ccc(OC(=O)N(C)C)cc12 | -3.7% |
| O=c1[nH]c(CN2CC=C(c3ccccc3)CC2)nc2scc(-c3cccs3)c12 | 50.8% |
| CC(C)(C)c1ccc(OC(=O)N2CCCCC2)cc1 | 27.4% |
| O=c1c2ccccc2nc(-c2ccccc2)n1-c1ccccn1 | 32.4% |
| Cc1cc(=O)oc2c(C)c(OCC(=O)N3CCN(Cc4ccc5c(c4)OCO5)CC3)ccc12 | 27.9% |
| Cc1ccc(-c2nc3ccccc3c(=O)n2-c2ccc(Br)cn2)cc1 | 68.6% (active) |
| C[N+]12CN3CN(CN(C3)C1)C2 | -34.4% |
| c1ccc(CCNC2CCCCCC2)cc1 | 31.6% |
| COc1ccc(N2C(=O)/C(=C/c3ccco3)C(=O)NC2=S)cc1 | -112% |
| COC(=O)N(c1ccc(OC)cc1)P1(=S)OCCC(C)O1 (stereo not given) | 65.4% (active) |
| Cc1cccc(NC(=O)N2CC3CC(C2)c2cccc(=O)n2C3)c1 (stereo not given) | 41.8% |
| CCN(CC)CCOC(=O)c1cc2cc(COC)ccc2o1 | 94.9% (active) |
| COc1ccc(Br)cc1CNCCc1cccc(Cl)c1 | 13.9% |
